Vaccinia mCherry – qHTS for Stage-Specific Inhibitors of Vaccinia Orthopoxvirus: mCherry Reporter Primary qHTS; Vaccinia virus mCherry reporter infection, fluorescence; Potency, µM (highest dose often 36.5 µM), for the others: top-dose activity change, negative = inhibition, usual class: inhibitors; hit rate 0.63% among 310,000; calls by dose curve; tested in A549 cells; further: nearly all actives have a fitted effect of over 35% in size
Pf growth 96h – Primary qHTS for delayed death inhibitors of the malarial parasite plastid, 96 hour incubation; P. falciparum luciferase reporter growth, 96 h; Potency, µM (series often up to 28.7 µM), without a hit: at the highest dose activity change, negative = inhibition, usual class: inhibitors; hit rate 6.9% among 320,000; AID 504834, 2011
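P. falciparum expressing integrated firefly luciferase grown in erythrocytes (2% hematocrit, 0.05% parasitemia final) with compounds for 96 hours at 37 C, 5% CO2. Growth inhibition read as loss of luminescence after adding luciferase detection reagent.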
AMA1 RON2 block – qHTS for Inhibitors of AMA1-RON; Towards Development of Antimalarial Drug Lead: Primary Screen. AlphaScreen AMA1-biotinylated RON2 peptide binding. Potency, µM (titrated, usually from 58.2 µM), without a hit: top-dose activity change, negative = inhibition, hits mostly inhibitors. hit rate 0.2% among 360,000. AID 720542, 2013;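 further: 0% = vehicle wells and -100% = peptide control; nearly all actives have a fitted effect of over 45% in size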
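AMA1 (3D7) with his tag at 25 nM final met compounds first, then biotinylated RON2 peptide at 25 nM; detection used donor plus acceptor beads, 10 µg/mL apiece, read by AlphaScreen after 30 min at room temperature.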
Pf growth 48h – Primary qHTS for delayed death inhibitors of the malarial parasite plastid, 48 hour incubation | Potency, µM (doses to about 28.7 µM), for the others: top-dose activity change, negative = inhibition, most hits filed as inhibitors | P. falciparum luciferase growth in erythrocytes, 48 h | hit rate 5.9% among 310,000
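Read-out is firefly luciferase luminescence from an integrated reporter in P. falciparum, so falling signal marks reduced parasite growth. Infected erythrocytes were at 2% hematocrit and 0.1% parasitemia (final) in Albumax-supplemented RPMI 1640.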
Vaccinia Venus – qHTS for Stage-Specific Inhibitors of Vaccinia Orthopoxvirus: Venus Reporter Primary qHTS | Vaccinia virus Venus reporter expression, fluorescence | hit rate 0.46% among 330,000 | Potency, µM (series often up to 36.5 µM), for inactives: at the top dose activity change, negative = inhibition, usual class: inhibitors | AID 720580, 2013; calls by dose curve; tested in A549 cells; further: nearly all actives have a fitted effect of over 30% in size
* hit, by the source's call; i = inactive; ? = inconclusive; . = no result shown; [ ] = another dose, or the depositor's remark. Shown are actives, neighbours in structure and some others; about 8.7% of the full set was active somewhere. Unless noted, the call rests on the fitted dose curve; in most records, active means well fitted curve in the direction sought with a large enough effect; inconclusive means small, poorly fitted or top-dose-only effect, or another doubt; inactive means no such curve, though single readings can be large; an effect the other way counts as inactive or inconclusive. Unless noted, on the % scale 0 is the no-effect control and ±100 the full control effect; potency means the concentration at half of the fitted maximal effect.

SMILES | Vaccinia mCherry | Pf growth 96h | AMA1 RON2 block | Pf growth 48h | Vaccinia Venus
COc1cc2c(cc1NC(=O)C(C)Sc1nc3ccccc3n1C)oc1ccccc12 (configuration not stated) | -10% | 7.4µM* | -9% | 12µM* | -7%
Cc1ccc(CNCc2c(C(=O)O)n(Cc3ccc(C)cc3)c3cc(C)ccc23)cc1 | 11µM* | . | . | . | ?
CCc1cc(C(=O)NCc2c(C)ncc3c2CCN(C(=O)C2=CCCC2)C3)no1 | -8% | . | . | . | 7%
Cc1nc2nc(SCC(=O)NCCCN3CCCC(C)C3)nn2c(C)c1Cc1ccccc1Cl (configuration not stated) | . | 31% | 2% | 13µM* | .
O=C(N=Nc1c(O)n(Cc2ccccc2)c2ccccc12)c1ccncc1 | . | 13µM* | ? | 12µM* | .
CCOc1ccc(S(=O)(=O)N2CCCCC2)cc1NC(=O)CCNC(=O)c1ccco1 | i | ? | 8% | 3.3µM* | -3%
COC(=O)c1nnn(-c2cccc(C)c2)c1N | 4% | . | . | . | 6%
O=C1C(=Cc2ccncc2)CCCc2ccccc21 | -1% | . | -9% | . | -15%
O=C1c2cccc(O)c2C(=O)c2c(O)cccc21 | i | 38% | . | 43% | 0%
O=C(/C=C/c1ccccc1[N+](=O)[O-])Oc1ccccc1 | . | 20% | . | 16% | .
COc1ccc(OC)c(NC(=O)c2cc(-c3c(C)cc(C)cc3O)n[nH]2)c1 | . | -19% | 4% | ? | .
CCCCCCNC(=O)c1cn(CC)c2cc(N3CCN(C)CC3)c(F)cc2c1=O | . | 2.6µM* | -9% | 4.7µM* | .
COc1ccc(N2CCN(C(=S)Nc3ccc(F)cc3)CC2)cc1 | -1% | 15µM* | -9% | 29% | -13%
O=C1/C(=C/c2ccncc2)CCC/C1=C\c1ccncc1 | 10µM* | 49% | -12% | ? | 11µM*
CCCCn1c(SCC(=O)c2ccc(O)c(O)c2)nc2ccsc2c1=O | 22µM* | ? | 30% | -2% | ?
CCCn1c(=O)c(C(=O)NCc2ccccc2)c(O)c2ccccc21 | -23% | -23% | 11% | 22% | -6%
O=C(CCCC1=NS(=O)(=O)c2ccccc2N1)N1CCN(c2ccc([N+](=O)[O-])cc2)CC1 | -15% | ? | -11% | 8.3µM* | -3%
COc1ccc(OC)c(/C=C/c2nc3ccccc3c(=O)n2-c2ccc(F)c(Cl)c2)c1 | i | . | . | . | -26%
COc1ccc(OC)c(C(=O)N2CCC(C(=O)c3ccc(F)cc3)CC2)c1 | -10% | 9.3µM* | 5% | -16% | -13%
COc1ccc(C(=O)c2c(C(F)(F)F)oc3c2C(=O)c2ccccc2C3=O)cc1OC | . | ? | ? | . | 5.6µM*
Cc1ccc2oc(C(=O)Nc3cccc(Cl)c3)cc(=O)c2c1 | -7% | . | . | . | -21%
CC(=O)NCC(=O)OCC(=O)c1ccc(C)c(C)c1 | 1% | 27% | -9% | 14% | 9%
CC(C)=CCOc1ccc2c(C)c(CC(=O)N3C[C@H]4C[C@@H](C3)c3cccc(=O)n3C4)c(=O)oc2c1C | -13% | 9.3µM* | 5% | ? | -3%
O=C(c1ccco1)N1CCN(Cc2nc3ccccc3c(=O)n2-c2ccc(F)cc2)CC1 | . | 9.3µM* | 4% | . | .
Cc1cc2ncn(/N=C/c3cccnc3)c2cc1C | -29% | ? | -6% | 15µM* | -19%
SMILES | Vaccinia mCherry | Pf growth 96h | AMA1 RON2 block | Pf growth 48h | Vaccinia Venus
CCOC(=O)C1CCN(C(=O)Cn2cnc3sc(C)c(S(=O)(=O)N4CCC(C)CC4)c3c2=O)CC1 | i | 11% | 9% | 4.1µM* | -12%
Cc1cc(NC(=O)c2oc3c(c2C)-c2[nH]ncc2CC3)ccc1Br | -11% | . | . | . | 7%
Cc1cc(Oc2ccc(=O)n(C)n2)nc(SCC(N)=O)n1 | . | 19% | -9% | 8% | .
CC(=O)n1cc(N(C(=O)CCl)c2ccc(Cl)cc2)c2ccccc21 | . | ? | -2% | 2.3µM* | .
Cc1nn(-c2ccccc2)c2c1C(c1cccnc1)N1C=C(S(=O)(=O)N3CCCCC3)C=CC1=N2 (configuration not stated) | . | 53% | -8% | 1.9µM* | -11%
CCCS(=O)(=O)c1ncc(Cl)c(C(=O)N(Cc2ccccc2)Cc2ccco2)n1 | -13%[7.34 µM] | . | . | . | -12%[7.34 µM]
Cc1c(C(=O)NC(C)(C)C)sc2ncnc(NCCN(C)C)c12 | -13% | . | . | . | -17%
COc1ccc(/C=C/C(=O)NCCc2c[nH]c3ccccc23)cc1OC | . | 15µM* | -28% | 8.3µM* | .
Cc1c(NC(=O)CN2CCN(C(c3ccccc3)c3ccccc3)CC2)c(=O)n(-c2ccccc2)n1C | -23% | -9% | 11% | 10µM* | -10%
COc1ccc(C(=O)N2CCOc3ccc(CN4CCN(c5ccccn5)CC4)cc3C2)o1 | -7% | . | . | . | -3%
Fc1ccc(-c2nnc(CN3CCN(c4ccccn4)CC3)o2)cc1 | -11% | . | . | . | -11%
Cc1cccc(C)c1NC(=O)CCC(=O)N1Cc2ccccc2Oc2ncccc21 | -11% | . | . | . | -9%
COc1cc2c(cc1OC)C(c1cc3ccccc3oc1=O)=NC(C)(C)C2 | . | 141% | 0% | 8.3µM* | -26%
Cc1ccc(NC(=O)C2=CCN(S(=O)(=O)c3ccc(F)cc3)CC2)c(C)c1 | 17% | 0.33µM* | -11% | 13% | -17%
COC(=O)c1ccc(NC(=O)c2c(NCc3cccc(F)c3)sc3c2CCCC3)cc1 | -11% | . | . | . | -8%
COc1cccc(CNC(=O)c2oc3ccc4c(c3c2C)C(=O)CC(C)(C)O4)c1OC | -9% | . | . | . | -6%
O=C(CSc1nc2cc(Cl)ccc2s1)NCC1CCCO1 (configuration not stated) | -19% | . | -1% | . | -16%
C=C(C)CN(CC)Cc1c(C(=O)N(C)CCCC)nc2ccccn12 | -2% | 9.3µM* | 15% | -9% | -5%
C/C(=N\Nc1ccc(S(=O)(=O)Nc2ccccc2)cc1[N+](=O)[O-])c1ccc(N2CCOCC2)cc1 | . | ? | 0% | ? | .
O=S(=O)(c1ccccc1)c1nc(-c2ccc(Cl)cc2)oc1NCCCN1CCOCC1 | -11% | ? | 25% | 5% | -1%

Screening data from PubChem BioAssay.
